Measurements published in the supplement of paper PMC10849652.
Targets with a hit are over-represented here; the source holds about 7,900 in all. About 0.6% of all pairs of compound and target were hits. Unmarked numbers belong to inactive results.

How the values were obtained:
Assay in all cases: log2 fold change, soluble protein after heating vs DMSO (PISA); higher = thermal stabilisation; K562 cells, 10 uM, 30 min; active = over 0.2 and 3.5 SD of the protein, either way, in both replicates (recomputed)
saracatinib = compound: CN1CCN(CCOc2cc(OC3CCOCC3)c3c(Nc4c(Cl)ccc5c4OCO5)ncnc3c2)CC1 [saracatinib]
Method in brief: (§1)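 Values are thermal stability changes relative to control samples and are taken from duplicates. They are stated as log2 fold changes. Before quantification by TMTpro 16plex LC-MS/MS with equalised channel sums, K562 cells at 2×10^6 cells/mL were treated with 10 μM compound for 30 min, heated in aliquots for 3 min across 48°C-58°C, pooled, extracted in PBS with 0.5% NP-40 at 4°C, and centrifuged at 21,000xg for 90 min to give the soluble supernatant.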

sotrastaurin = compound: CN1CCN(c2nc(C3=C(c4c[nH]c5ccccc45)C(=O)NC3=O)c3ccccc3n2)CC1 [sotrastaurin]
Method in brief: as §1

alvocidib = compound: CN1CC[C@H](c2c(O)cc(O)c3c(=O)cc(-c4ccccc4Cl)oc23)[C@H](O)C1 [alvocidib]
Method in brief: as §1

Tubastatin A = compound: CN1CCc2c(c3ccccc3n2Cc2ccc(C(=O)NO)cc2)C1 [Tubastatin A]
Method in brief: as §1

[1] = compound: CNC(=O)C1=CC=CC=C1NC2=NC(=NC=C2Cl)NC3=C(C=C(C=C3)N4CCOCC4)OC
Method in brief: as §1

defactinib = compound: CNC(=O)c1ccc(Nc2ncc(C(F)(F)F)c(NCc3nccnc3N(C)S(C)(=O)=O)n2)cc1 [defactinib]
Method in brief: as §1

rucaparib = compound: CNCc1ccc(-c2[nH]c3cc(F)cc4c3c2CCNC4=O)cc1 [rucaparib]
Method in brief: as §1

[2] = compound: CNc1nc(-c2ccc3c(N)n[nH]c3c2)cc(N2C[C@@H](C(=O)NC3CCCCC3)CC[C@H]2C)n1
Method in brief: as §1

encorafenib = compound: COC(=O)N[C@@H](C)CNc1nccc(-c2cn(C(C)C)nc2-c2cc(Cl)cc(NS(C)(=O)=O)c2F)n1 [encorafenib]
Method in brief: as §1

[3] = compound: COC(=O)[C@H](CCSC)NC(=O)C1=C(C=C(C=C1)NC[C@H](CS)N)C2=CC=CC=C2
Method in brief: as §1

[4] = compound: COC1=CC=C(C=C1)CN2C=CC3=C2C=C(C=C3)C(=O)NO
Method in brief: as §1

filanesib = compound: CON(C)C(=O)N1N=C(c2cc(F)ccc2F)S[C@@]1(CCCN)c1ccccc1 [filanesib]
Method in brief: as §1

zotarolimus = compound: CO[C@H]1C[C@@H]2CC[C@@H](C)[C@@](O)(O2)C(=O)C(=O)N2CCCC[C@H]2C(=O)O[C@H]([C@H](C)C[C@@H]2CC[C@H](n3cnnn3)[C@H](OC)C2)CC(=O)[C@H](C)/C=C(\C)[C@@H](O)[C@@H](OC)C(=O)[C@H](C)C[C@H](C)/C=C/C=C/C=C/1C [zotarolimus]
Method in brief: as §1

idasanutlin = compound: COc1cc(C(=O)O)ccc1NC(=O)[C@@H]1N[C@@H](CC(C)(C)C)[C@](C#N)(c2ccc(Cl)cc2F)[C@H]1c1cccc(Cl)c1F [idasanutlin]
Method in brief: as §1

alisertib = compound: COc1cc(Nc2ncc3c(n2)-c2ccc(Cl)cc2C(c2c(F)cccc2OC)=NC3)ccc1C(=O)O [alisertib]
Method in brief: as §1

[5] = compound: COc1cc2nc(-c3cc(F)ccc3O)nc(N[C@@H]3CNC[C@H]3C(C)(C)O)c2cc1OC
Method in brief: as §1

gefitinib = compound: COc1cc2ncnc(Nc3ccc(F)c(Cl)c3)c2cc1OCCCN1CCOCC1 [gefitinib]
Method in brief: as §1

[6] = compound: COc1cccc2cc(-c3nc([C@H]4CC[C@H](C(=O)O)CC4)n4ncnc(N)c34)[nH]c12
Method in brief: as §1

lapatinib = compound: CS(=O)(=O)CCNCc1ccc(-c2ccc3ncnc(Nc4ccc(OCc5cccc(F)c5)c(Cl)c4)c3c2)o1 [lapatinib]
Method in brief: as §1

pictilisib = compound: CS(=O)(=O)N1CCN(Cc2cc3nc(-c4cccc5[nH]ncc45)nc(N4CCOCC4)c3s2)CC1 [pictilisib]
Method in brief: as §1

Chain of UniProt Q9HCE1 (Q9HCE1 whole entry, looked up): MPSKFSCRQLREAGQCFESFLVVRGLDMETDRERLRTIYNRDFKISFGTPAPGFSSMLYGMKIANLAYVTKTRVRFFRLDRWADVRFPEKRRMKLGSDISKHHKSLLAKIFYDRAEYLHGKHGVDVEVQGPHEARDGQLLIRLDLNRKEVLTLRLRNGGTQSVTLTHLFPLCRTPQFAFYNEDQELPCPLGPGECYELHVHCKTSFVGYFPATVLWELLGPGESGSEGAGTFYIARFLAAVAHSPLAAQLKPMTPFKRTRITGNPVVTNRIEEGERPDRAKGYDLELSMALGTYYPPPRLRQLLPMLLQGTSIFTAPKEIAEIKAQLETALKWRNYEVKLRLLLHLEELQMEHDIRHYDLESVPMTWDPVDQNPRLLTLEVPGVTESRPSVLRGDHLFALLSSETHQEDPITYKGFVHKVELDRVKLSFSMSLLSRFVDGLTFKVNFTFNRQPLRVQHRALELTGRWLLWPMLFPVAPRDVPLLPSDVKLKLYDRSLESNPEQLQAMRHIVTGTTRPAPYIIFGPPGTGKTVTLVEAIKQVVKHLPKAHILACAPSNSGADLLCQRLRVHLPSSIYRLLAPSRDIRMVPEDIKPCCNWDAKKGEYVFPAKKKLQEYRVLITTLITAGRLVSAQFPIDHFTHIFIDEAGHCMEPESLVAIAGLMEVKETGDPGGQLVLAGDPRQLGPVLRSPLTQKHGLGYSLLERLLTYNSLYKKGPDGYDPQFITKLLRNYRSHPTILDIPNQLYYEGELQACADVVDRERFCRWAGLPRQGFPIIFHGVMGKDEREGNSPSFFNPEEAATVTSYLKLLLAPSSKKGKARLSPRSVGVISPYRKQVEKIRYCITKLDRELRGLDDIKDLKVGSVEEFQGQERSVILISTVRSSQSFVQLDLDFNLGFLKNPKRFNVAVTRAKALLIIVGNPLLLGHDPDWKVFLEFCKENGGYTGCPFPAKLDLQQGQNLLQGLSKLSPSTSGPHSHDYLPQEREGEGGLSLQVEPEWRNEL
Chain of UniProt Q86VX9 (Q86VX9 whole entry, looked up): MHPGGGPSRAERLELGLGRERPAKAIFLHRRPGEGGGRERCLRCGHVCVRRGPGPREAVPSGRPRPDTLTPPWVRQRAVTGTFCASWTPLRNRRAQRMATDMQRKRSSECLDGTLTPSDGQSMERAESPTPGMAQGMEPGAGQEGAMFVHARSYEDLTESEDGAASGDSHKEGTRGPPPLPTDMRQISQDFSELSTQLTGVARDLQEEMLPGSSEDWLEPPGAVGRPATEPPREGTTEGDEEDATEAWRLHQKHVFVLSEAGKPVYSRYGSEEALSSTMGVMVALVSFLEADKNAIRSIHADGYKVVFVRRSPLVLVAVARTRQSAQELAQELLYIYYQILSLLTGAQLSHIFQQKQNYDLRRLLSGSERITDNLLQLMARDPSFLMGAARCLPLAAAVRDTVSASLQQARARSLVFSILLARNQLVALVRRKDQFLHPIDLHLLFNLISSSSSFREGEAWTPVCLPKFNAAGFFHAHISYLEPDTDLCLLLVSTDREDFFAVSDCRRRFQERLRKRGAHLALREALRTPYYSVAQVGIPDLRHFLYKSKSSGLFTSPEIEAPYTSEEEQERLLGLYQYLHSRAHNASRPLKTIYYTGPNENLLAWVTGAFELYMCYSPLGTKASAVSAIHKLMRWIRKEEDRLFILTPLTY
Chain of UniProt Q9UHC9 (Q9UHC9 whole entry, looked up): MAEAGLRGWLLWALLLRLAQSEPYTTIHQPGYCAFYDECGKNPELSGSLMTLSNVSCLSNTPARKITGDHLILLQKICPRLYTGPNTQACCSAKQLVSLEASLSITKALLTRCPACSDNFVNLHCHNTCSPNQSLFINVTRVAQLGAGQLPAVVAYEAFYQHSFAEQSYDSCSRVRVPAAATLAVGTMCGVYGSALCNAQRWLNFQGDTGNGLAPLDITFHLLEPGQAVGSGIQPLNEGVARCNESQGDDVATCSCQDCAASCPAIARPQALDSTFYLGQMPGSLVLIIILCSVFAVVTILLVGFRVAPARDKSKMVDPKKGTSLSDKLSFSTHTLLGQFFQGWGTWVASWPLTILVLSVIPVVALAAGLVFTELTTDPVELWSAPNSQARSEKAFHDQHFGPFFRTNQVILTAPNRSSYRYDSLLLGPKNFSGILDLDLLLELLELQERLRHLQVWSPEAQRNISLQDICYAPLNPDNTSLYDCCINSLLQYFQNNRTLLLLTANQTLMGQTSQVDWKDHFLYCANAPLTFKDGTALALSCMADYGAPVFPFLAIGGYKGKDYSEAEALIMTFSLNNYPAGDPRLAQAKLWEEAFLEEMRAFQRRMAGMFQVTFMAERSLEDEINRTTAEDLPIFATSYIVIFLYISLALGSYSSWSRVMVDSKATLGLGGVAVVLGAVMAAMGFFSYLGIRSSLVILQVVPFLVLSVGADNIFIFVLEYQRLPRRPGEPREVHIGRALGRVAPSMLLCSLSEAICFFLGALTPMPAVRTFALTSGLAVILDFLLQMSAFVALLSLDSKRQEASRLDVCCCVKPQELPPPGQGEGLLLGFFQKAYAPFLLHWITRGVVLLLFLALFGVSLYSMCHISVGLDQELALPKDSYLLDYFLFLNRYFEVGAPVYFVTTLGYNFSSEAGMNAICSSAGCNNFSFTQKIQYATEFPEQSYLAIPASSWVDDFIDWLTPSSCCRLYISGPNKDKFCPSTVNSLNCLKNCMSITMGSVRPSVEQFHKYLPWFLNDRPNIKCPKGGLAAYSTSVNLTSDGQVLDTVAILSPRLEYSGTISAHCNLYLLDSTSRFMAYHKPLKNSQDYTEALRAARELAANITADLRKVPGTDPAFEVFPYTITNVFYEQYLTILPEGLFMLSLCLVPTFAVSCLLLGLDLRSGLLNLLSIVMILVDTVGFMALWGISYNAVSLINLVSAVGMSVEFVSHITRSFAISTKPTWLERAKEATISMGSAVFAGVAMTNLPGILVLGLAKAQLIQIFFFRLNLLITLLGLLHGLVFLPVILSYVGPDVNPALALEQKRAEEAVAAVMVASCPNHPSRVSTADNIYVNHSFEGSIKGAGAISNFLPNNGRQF
Chain of UniProt P51948 (P51948 whole entry, looked up): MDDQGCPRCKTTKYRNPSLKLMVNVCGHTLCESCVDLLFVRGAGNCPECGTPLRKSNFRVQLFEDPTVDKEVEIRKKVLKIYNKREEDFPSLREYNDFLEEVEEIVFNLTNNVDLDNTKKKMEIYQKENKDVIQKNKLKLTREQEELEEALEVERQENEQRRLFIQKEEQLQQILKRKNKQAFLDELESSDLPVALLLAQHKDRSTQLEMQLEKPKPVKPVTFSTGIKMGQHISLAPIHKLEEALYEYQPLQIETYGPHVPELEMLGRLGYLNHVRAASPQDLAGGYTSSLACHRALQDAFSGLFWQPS
Chain of UniProt Q8NBF2 (Q8NBF2 whole entry, looked up): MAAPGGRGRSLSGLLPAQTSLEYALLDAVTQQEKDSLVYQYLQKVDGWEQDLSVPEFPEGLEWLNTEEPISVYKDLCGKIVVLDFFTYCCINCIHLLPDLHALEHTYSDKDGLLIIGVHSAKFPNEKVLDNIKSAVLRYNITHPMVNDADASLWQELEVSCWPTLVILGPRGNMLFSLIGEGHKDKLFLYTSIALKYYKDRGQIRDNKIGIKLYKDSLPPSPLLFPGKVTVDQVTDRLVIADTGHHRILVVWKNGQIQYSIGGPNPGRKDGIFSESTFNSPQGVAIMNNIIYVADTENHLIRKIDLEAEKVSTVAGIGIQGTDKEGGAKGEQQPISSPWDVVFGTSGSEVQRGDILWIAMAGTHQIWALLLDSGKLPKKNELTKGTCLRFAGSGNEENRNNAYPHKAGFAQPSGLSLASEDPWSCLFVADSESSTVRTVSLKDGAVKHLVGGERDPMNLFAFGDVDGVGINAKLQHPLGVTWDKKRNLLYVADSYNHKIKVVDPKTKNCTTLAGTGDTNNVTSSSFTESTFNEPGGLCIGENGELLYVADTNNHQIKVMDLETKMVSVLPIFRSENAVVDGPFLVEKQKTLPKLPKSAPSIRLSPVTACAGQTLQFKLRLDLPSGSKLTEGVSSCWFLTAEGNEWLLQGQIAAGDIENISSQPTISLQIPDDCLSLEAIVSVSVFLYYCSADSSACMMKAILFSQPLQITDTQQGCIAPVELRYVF
Chain of UniProt P30419 (P30419 whole entry, looked up): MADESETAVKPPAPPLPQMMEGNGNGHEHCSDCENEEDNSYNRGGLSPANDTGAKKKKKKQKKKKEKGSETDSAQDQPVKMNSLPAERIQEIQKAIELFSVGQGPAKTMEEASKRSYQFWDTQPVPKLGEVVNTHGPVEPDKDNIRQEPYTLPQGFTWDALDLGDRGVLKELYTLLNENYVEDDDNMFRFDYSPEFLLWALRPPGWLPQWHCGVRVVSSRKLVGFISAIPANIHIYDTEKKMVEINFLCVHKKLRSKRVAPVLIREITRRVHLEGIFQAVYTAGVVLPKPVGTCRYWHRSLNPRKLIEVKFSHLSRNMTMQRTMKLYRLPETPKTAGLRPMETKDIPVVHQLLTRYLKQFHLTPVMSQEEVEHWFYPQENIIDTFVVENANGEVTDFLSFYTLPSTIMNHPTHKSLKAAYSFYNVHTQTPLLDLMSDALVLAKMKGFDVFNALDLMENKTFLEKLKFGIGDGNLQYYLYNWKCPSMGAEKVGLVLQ
Chain of UniProt Q9H019 (Q9H019 whole entry, looked up): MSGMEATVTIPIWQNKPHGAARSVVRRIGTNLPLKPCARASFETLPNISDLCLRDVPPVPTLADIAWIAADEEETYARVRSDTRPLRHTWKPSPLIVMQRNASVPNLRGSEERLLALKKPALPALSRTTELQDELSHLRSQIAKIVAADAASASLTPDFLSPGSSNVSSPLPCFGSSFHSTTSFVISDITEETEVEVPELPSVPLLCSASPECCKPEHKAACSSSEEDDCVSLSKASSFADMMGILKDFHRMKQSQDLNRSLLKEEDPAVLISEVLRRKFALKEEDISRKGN
Chain of UniProt Q9NRP0 (Q9NRP0 whole entry, looked up): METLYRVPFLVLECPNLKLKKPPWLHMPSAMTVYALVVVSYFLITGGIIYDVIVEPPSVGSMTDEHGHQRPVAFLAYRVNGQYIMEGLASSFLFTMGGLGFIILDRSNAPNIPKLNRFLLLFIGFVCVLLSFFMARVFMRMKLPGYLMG

Target	log2 fold change (saracatinib)	log2 fold change (sotrastaurin)	log2 fold change (alvocidib)	log2 fold change (Tubastatin A)	log2 fold change [1]	log2 fold change (defactinib)	log2 fold change (rucaparib)	log2 fold change [2]	log2 fold change (encorafenib)	log2 fold change [3]	log2 fold change [4]	log2 fold change (filanesib)	log2 fold change (zotarolimus)	log2 fold change (idasanutlin)	log2 fold change (alisertib)	log2 fold change [5]	log2 fold change (gefitinib)	log2 fold change [6]	log2 fold change (lapatinib)	log2 fold change (pictilisib)
NUDT16 (UniProt Q96DE0)	0.063	-0.031	-0.075	0.009	-0.057	-0.024	0.009	-0.004	-0.017	-0.05	-0.033	-0.018	0.1	-0.01	-0.168	0.025	0.005	0.112	0.054	0.045
NFE2 (UniProt Q16621)	0.011	-0.096	-0.182	0.093	-0.025	-0.037	-0.075	-0.065	0.018	-0.06	0.135	0	0.146	0.023	-0.056	-0.032	-0.008	0.014	0.007	0.05
MON1A (UniProt Q86VX9)	0.013	0.058	–	0.047	-0.103	–	-0.023	0.029	0.253	–	-0.118	-0.023	–	–	0.291	-0.042	0.427	0.049	-0.003	-0.011
MOV10 (UniProt Q9HCE1)	0.007	0.024	0.232	0.025	0.107	0.167	0.271	0	0.05	0.053	-0.048	0.155	-0.005	0.071	-0.073	-0.021	0.002	-0.1	0.073	-0.048
P4HA2 (UniProt O15460)	0.002	-0.033	0.004	0.098	0.003	0.085	0.145	0.016	-0.019	0.001	-0.109	0.078	0.026	–	0.011	-0.139	0.006	-0.11	0.075	-0.003
MTFR1L (UniProt Q9H019)	0.052	-0.037	-0.106	0.052	-0.024	-0.085	–	-0.054	–	-0.14	0.036	-0.09	0.037	-0.04	–	-0.111	0.083	–	0.044	0.011
NAGPA (UniProt Q9UK23)	-0.009	-0.017	-0.008	0.068	0.022	–	-0.132	-0.049	0.014	–	-0.025	-0.046	-0.099	0.054	-0.069	-0.044	0.001	0.248	0.139	0.134
NMT1 (UniProt P30419)	-0.046	0.019	0.001	-0.029	-0.003	0.015	-0.009	0.013	-0.002	0.024	-0.023	-0.005	0.042	-0.015	-0.056	-0.009	-0.044	0.018	0.03	0.029
OSTC (UniProt Q9NRP0)	0.111	-0.05	-0.048	-0.174	0.03	-0.053	-0.036	-0.004	0.047	-0.046	-0.05	-0.171	-0.105	-0.041	-0.101	-0.184	0.018	0.026	-0.041	0.162
MNAT1 (UniProt P51948)	-0.017	0	-0.002	0.006	0.012	-0.03	-0.046	-0.004	-0.006	-0.009	-0.025	0.073	0.011	0.021	-0.047	-0.04	-0.039	0.036	0.009	-0.016
NUMBL (UniProt Q9Y6R0)	-0.088	-0.412 (active)	0.07	–	0.144	-0.101	–	-0.015	–	0.098	-0.079	0.128	-0.012	-0.061	-0.168	0.005	0.036	-0.149	0.012	-0.022
NPC1L1 (UniProt Q9UHC9)	-0.026	0.033	0.013	0.005	–	-0.093	-0.06	-0.051	-0.038	0.093	-0.177	-0.099	-0.09	-0.041	-0.144	0.079	0.557	0.106	-0.105	–
NEU1 (UniProt Q99519)	-0.044	0	-0.033	0.028	-0.113	-0.011	-0.012	-0.011	-0.012	-0.019	0.153	-0.107	0.001	0.015	-0.123	-0.05	-0.091	-0.073	-0.015	-0.113
NUP107 (UniProt P57740)	-0.017	-0.103	-0.056	0.067	0.023	-0.081	0.041	0.02	0.111	0	-0.005	0.233	0.032	0.026	0.007	-0.116	-0.073	-0.04	0.137	-0.13
NCBP2AS2 (UniProt Q69YL0)	0.056	0.215	-0.004	-0.064	-0.005	0.013	-0.03	-0.081	0.031	0.031	–	-0.09	-0.051	-0.023	-0.058	-0.42 (active)	-0.137	0.044	-0.093	0.033
NHLRC2 (UniProt Q8NBF2)	-0.026	0.039	-0.037	-0.072	-0.055	-0.039	-0.016	0.059	-0.045	0.146	-0.084	-0.062	-0.001	-0.061	0.1	0.061	-0.011	0.123	-0.057	0.062
NA isoform 3 (UniProt Q4G0T1)	-0.011	0.035	0.039	0.04	0.007	0.034	–	-0.053	–	-0.001	-0.007	0.049	0.044	0.052	-0.09	0.039	0.016	0.106	0.112	–
